# The list is not random: actives were taken first. Their share in the collection is about 9%.
# ALDH1A1 block – qHTS Assay for Inhibitors of Aldehyde Dehydrogenase 1 (ALDH1A1) | Aldehyde dehydrogenase 1A1 (Homo sapiens), P00352 | Purified ALDH1A1, NADH fluorescence, propionaldehyde substrate | Potency, µM (series often up to 75.3 µM), for inactives: at the top dose activity, negative = inhibition, most hits filed as inhibitors | 220,000 tested, 7.3% active | AID 1030, 2008;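 note: potency is the fitted concentration of half-maximal effect; plate controls were no enzyme wells and a reference inhibitor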
# IMPase cell inh – qHTS Assay for Identifying the Cell-Membrane Permeable IMPase Inhibitors | CHO-M1 cells, IP1 accumulation, HTRF TR-FRET ratio | inhibition (IP1 accumulation), % at 46.1 µM | 120,000 tested, under 10 active | AID 901, 2007; active = well fitted curve in the direction sought with a large enough effect in the signal ratio, not every such curve was filed as active; inconclusive = small, poorly fitted or top-dose-only effect, or a change in a side signal; inactive = no such curve, though single readings can be large or run the other way; the % refers to the signal ratio;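 note: cells stimulated with carbachol in lithium chloride buffer; plate controls were DMSO basal wells for no effect and reference inhibitor wells for full effect; higher means more IMPase inhibition seen as more IP1 and lower FRET ratio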
# Target sequence (P97697 whole entry, looked up): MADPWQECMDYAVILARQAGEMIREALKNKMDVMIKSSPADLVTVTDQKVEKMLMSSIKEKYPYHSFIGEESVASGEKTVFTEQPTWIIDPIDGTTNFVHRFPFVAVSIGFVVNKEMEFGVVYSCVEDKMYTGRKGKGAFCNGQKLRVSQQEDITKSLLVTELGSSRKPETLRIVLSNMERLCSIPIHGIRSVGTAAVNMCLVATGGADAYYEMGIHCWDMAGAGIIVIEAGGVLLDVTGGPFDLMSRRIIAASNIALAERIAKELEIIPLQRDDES
#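 The IP-One HTRF competitive assay in carbachol-stimulated CHO-M1 cells quantifies cellular IP1. Compounds spanned up to 46 uM final, and activity is expressed as AC50 from concentration-response fits of the ratio and donor data.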
# HPGD block – qHTS Assay for Inhibitors of HPGD (15-Hydroxyprostaglandin Dehydrogenase); 15-hydroxyprostaglandin dehydrogenase [NAD(+)] (Homo sapiens), P15428; purified HPGD, NADH fluorescence kinetic, PGE2 substrate; Potency, µM, without a hit: at the highest dose activity change, negative = inhibition, hits mostly inhibitors; 150,000 tested, 4.3% active; AID 894, 2007; note: potency is the fitted concentration of half-maximal effect
# Target sequence (P15428 whole entry, looked up): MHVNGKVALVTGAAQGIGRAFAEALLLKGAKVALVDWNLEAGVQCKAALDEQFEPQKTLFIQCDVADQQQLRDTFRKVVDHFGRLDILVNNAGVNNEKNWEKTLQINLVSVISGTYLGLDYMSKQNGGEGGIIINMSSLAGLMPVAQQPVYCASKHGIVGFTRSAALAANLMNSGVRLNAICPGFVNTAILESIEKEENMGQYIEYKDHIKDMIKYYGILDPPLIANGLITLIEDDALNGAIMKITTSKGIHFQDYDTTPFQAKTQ
#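 NADH formation kinetics: reaction with 30 uM PGE2 and 1 mM NAD+ (final), 20 nM enzyme, Tris-HCl pH 8 with Tween 20, after 15 min compound preincubation at room temperature. Fluorescence change, last versus first of five reads.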
# The depositor's hits bear a star; ? = inconclusive; nt = not tested or not shown; [ ] = remark or other dose. Unless noted, calls come from the whole dose curve; as a rule, active = well fitted inhibition curve with a large enough effect (not every such curve was filed as active); inconclusive = small, poorly fitted or top-dose-only effect, or another doubt; inactive = no such curve, though single readings can be large or run the other way. Unless noted, % is set by controls: 0 for no effect and ±100 for the full control effect.
SMILES,ALDH1A1 block,IMPase cell inh,HPGD block
S=c1[nH]nc(-c2ccco2)n1/N=C/c1cccc(Cl)c1Cl,-4%,nt,2µM*
CS(=O)(=O)C1=NSC2=NC(=O)/C(=C\c3cccn3-c3ccc(Cl)cc3)C(=N)N21,?,nt,-16%
Cc1ccc(OCc2nc(-c3ccccn3)no2)c(Br)c1,?,0,18µM*
Cn1c(=O)c2c(nc(CN3CCc4ccccc4C3)n2Cc2cccc(Cl)c2)n(C)c1=O,?,7,?
COc1ccc(C(=O)c2cc([N+](=O)[O-])ccc2N2CCN(C)CC2)cc1,5µM*,nt,nt
O=S(=O)(c1ccccc1)N1CCC2(CCCN(c3ncccn3)C2)CC1,-4%,nt,-14%
Cc1cc(F)ccc1NC(=O)CCSc1nc(-c2ccco2)cc(C(F)(F)F)n1,nt,4,nt
O=C(N/N=C/c1coc2ccccc2c1=O)c1cn(-c2ccccc2)nc1-c1ccccc1,3.2µM*,-5,-15%
CCOc1ccccc1-n1c(=S)sc2c(=O)n(-c3ccccc3)c(=S)[nH]c21,-4%,nt,nt
CCCCNS(=O)(=O)c1ccc2nc(SCC(=O)Nc3ccccc3Cl)[nH]c2c1,?,-4,nt
CCOC(=O)C1CCCN(C(=O)c2sc3nc(C)nc(N(CC)CC)c3c2C)C1 (stereo unspecified),3%,-13,14µM*
COC(=O)c1sc(NC(=O)c2ccc(Cn3cc(Cl)cn3)o2)c(C#N)c1C,3.5µM*,1,16µM*
CCN1C(C)=C(C(=O)OC)C(c2ccccc2)N2C(=O)[C@](O)(C(=O)OC)C(c3ccccc3)C(C(=O)c3ccccc3)=C12 (stereo partly specified),3%[13.5 µM],nt,nt
O=C(O)Cc1sc(-c2ccc(Cl)cc2)nc1-c1ccccc1,?,-16,?
OCCSc1nc(N2CCOCC2)nc(N2CCOCC2)n1,10%,nt,nt
C#CCn1c(S(=O)(=O)Cc2ccc(OC)cc2)nc(-c2ccccc2)c1-c1ccccc1,0%,3,-8%
Cc1cc(C)c(S(=O)(=O)/N=C2\C=CC(=O)C(Cl)=C2)c(C)c1,?,5,20µM*
CN(c1ccccc1)S(=O)(=O)c1ccc(NC(=O)c2ccccc2)cc1,-11%,nt,-26%
C[C@H](O)Cn1cnc2c1c(=O)n(C)c(=O)n2C,7%[20.9 µM],-10[20.6 µM],-5%
O=C(c1ccccc1)c1cc([N+](=O)[O-])ccc1N1CCCC1,-9%,nt,-4%
O=C(CCCNS(=O)(=O)c1cccc2nsnc12)NCc1ccc(F)cc1,?,-6,-17%
COc1cc(CN2CCNC(=O)C2CC(=O)N2CCCO2)cc(OC)c1 (stereo unspecified),8%,nt,nt
CCc1c(O)c2c(c(O)c1C(C)=O)C(=O)c1c(cc(O)c(C(=O)O)c1C(=O)O)C2=O,7%[13.5 µM],nt,-12%
CCCCS(=O)(=O)N1CCc2nc(-c3ccccc3)c3c(c2C1)CO[C@@H](C)C3,19%[13.5 µM],nt,-12%
Cc1cc(C)c(C(=O)O)c(CC(C)(C)C(=O)O)c1,2%,nt,nt
SMILES,ALDH1A1 block,IMPase cell inh,HPGD block
CN1C(=O)C(O)(CC(=O)/C=C/c2ccco2)c2ccccc21 (stereo unspecified),-7%,nt,nt
Cc1ccc2cc(CN(Cc3ccc4c(c3)OCO4)Cc3nnnn3Cc3ccco3)c(=O)[nH]c2c1,14µM*,1,-28%
Cc1ccccc1N1CCN(C2=NC(=O)/C(=C/c3cn[nH]c3-c3ccccc3)S2)CC1,-2%,nt,-3%
CN(C)CCNC(=S)Nc1ccc(Cl)cc1,-2%,5,-3%
COc1ccc(CN2CCN(c3ncnc4sc5c(c34)CCCC5)CC2)cc1F,nt,2,nt
Cc1cccc(NC(=O)Cn2cccc2)c1,1%,-5,-5%
O=C(Cc1cnn(-c2ccccc2)c1)c1ccc(O)c(O)c1O,3.2µM*,5,28µM*
Cc1cc2[nH]c(=S)[nH]c2cc1C,28µM*,nt,14µM*
CCOc1ccc(C2c3c(oc4ccccc4c3=O)C(=O)N2CCCN2CCOCC2)cc1 (stereo unspecified),6.3µM*,-12,-18%
C/C(=N/O)c1ccc2c(c1)OCCOCCOc1cc(/C(C)=N/O)ccc1OCCOCCO2,9%,nt,-8%
Cc1cc(C)c2cc3c(N)c(C(=O)N4CCc5ccccc5C4)sc3nc2c1,4%,2[1.84 µM],7.1µM*
CCOC(=O)CSc1nc2ccccc2n2cnnc12,18µM*,-5,?
O=C(c1cccs1)N1CCN(c2ccc(F)cc2)CC1,4%,1,-1%
COc1ccc(OC)c(NC(=O)C(CCSC)NS(=O)(=O)c2cccs2)c1 (stereo unspecified),nt,5,nt
Cc1ccc(C(NC(=O)N2CCOCC2)=C(Cl)Cl)cc1F,0.11µM*,-2,-15%
CC(C)OCCCNC(=S)Nc1ccc(S(N)(=O)=O)cc1,1%,nt,7.9µM*
Cc1sc2ncnc(N/N=C/c3ccccc3O)c2c1C,-3%,nt,-19%
COc1cc2c(cc1OC)C(=S)NC(C)(C)C2,25µM*,9,-12%
Cc1onc(-c2ccccc2)c1C(=O)Nc1sc2c(c1C#N)CCC(C)C2 (stereo unspecified),?,5,-10%
O=C(/C=C/c1cccs1)Nc1scc(-c2ccccc2)c1C(=O)O,22µM*,nt,nt
O=C(Nc1ccc(Br)cc1)c1cccc(S(=O)(=O)N2CCc3ccccc32)c1,nt,1,nt
O=C(c1ccccc1)N1CCN(C2c3cccc4cccc(c34)C2NS(=O)(=O)c2ccccc2)CC1 (stereo unspecified),11µM*,5,-11%
Cc1cc(C)cc(OCc2ccc(C(=O)Nc3ccccc3F)o2)c1,nt,-4,nt
CC(Nc1cc(N2CCCC2)ccc1[N+](=O)[O-])c1ccccc1 (stereo unspecified),?,5,-26%
CCC(C)[C@H](NC(=O)N1CCN(C)CC1)C(=O)OC (stereo partly specified),-1%,-9,-7%
SMILES,ALDH1A1 block,IMPase cell inh,HPGD block
OC(COc1ccc(CNCc2cccnc2)cc1)CN1CCc2ccccc2C1 (stereo unspecified),-1%,nt,nt
COc1cccc(CN2CCN(C(=S)NCc3ccc(Cl)cc3)CC2)c1,-6%,nt,nt
CCCCC1=CC2=C(c3ccco3)C(=O)C(C)(OC(=O)c3ccc(OC)cc3)C(=O)C2=CN1Cc1ccc2c(c1)OCO2 (stereo unspecified),3.5µM*,nt,-8%
CCc1ccccc1NC(=O)Cc1c(C(=O)O)[nH]c2ccc(Cl)cc12,nt,7,nt
OC(CNCC(c1ccco1)N1CCCCC1)c1ccccc1 (stereo unspecified),18µM*,4,2%
CC(C)(C)c1ccc(C(=O)Nc2ccc(C=C(C#N)C#N)cc2)cc1,4µM*,nt,-16%
CS(=O)(=O)N(Cc1ccccc1)c1ccc(C(=O)N2CCc3ccccc3C2)cc1,-10%,9,?

# Screening data as filed in PubChem.
